Data from PubChem BioAssay (NCATS).
Results filed as inconclusive are left out. Active and inactive are the calls of the source. Unless noted, calls follow the shape of the dose curve; as a rule, active = well fitted curve in the direction sought with a large enough effect; inconclusive = small, poorly fitted or top-dose-only effect, or effect the other way, or another doubt; inactive = no such curve, though single readings can be large or run the other way.

Assay: Inducers of the Endoplasmic Reticulum Stress Response (ERSR) in human glioma: Validation (AID 504836); also: 0% is about no effect
Conditions: human glioma cells, ER stress response reporter; series mostly up to 38.3 µM; activation: at the top concentration
How it was run: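 Stably transfected U87-MG glioma cells carrying a GRP78-based luciferase sensor; 16 h compound incubation. Luminescence end-point read 10 min after Bright-Glo addition at room temperature.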

SMILES | activation
Cc1ccc(S(=O)(=O)/C=C/C#N)cc1 | -11.7% (inactive)
CC12C(=O)OC(=O)C1(C)C1CCC2O1 (centres undefined) | -7.02% (inactive)
Cc1ccc(O)c(N=Nc2ccccc2)n1 | -10.6% (inactive)
O=C1Cc2c([nH]c3ccc(Br)cc23)-c2ccccc2N1 | -0.332% (inactive)
O=C1NC(=O)/C(=C/c2ccc3nccnc3c2)S1 | -4.44% (inactive)
N#Cc1cc([N+](=O)[O-])c2sc(C(N)=O)[n+]([O-])c2c1 | -0.604% (inactive)

Assay: qHTS for Inhibitors of the Functional Ribonucleoprotein Complex (vRNP) of Lymphocytic Choriomeningitis Arenaviruses (LCMV): Viability assay - alamar blue signal for LCMV Primary Screen (AID 1347085; calls by dose curve; tested in HEK293 reporter line; also: nearly all actives have a fitted effect of over 80% in size; also: potency is read from the fitted curve at half-maximal effect; as to activity change, negative = lower viability: % is scaled to controls: 0 for no effect and ±100 for the full control effect)
Conditions: alamar blue viability counter-screen, LCMV vRNP screen cells; series mostly up to 57.5 µM; activity change, negative = lower viability: at the top concentration

SMILES | Potency | activity change, negative = lower viability
COc1cc2c(NC3CCN(C(C)C)CC3)nc(C3CCCCC3)nc2cc1OCCCN1CCCC1 | 38.5 µM (active) | –
COc1ccc(C(=O)/C=C/c2ccc(OC)cc2OC)c(O)c1 | – | -6.09% (inactive)
CC(=O)/C=C1\C(=O)N(C)c2ccccc21 | – | -24% (inactive)
COc1ccc(CCOC2OC(CO)C(OC(=O)/C=C/c3ccc(O)c(OC)c3)C(O[C@H]3O[C@@H](C)[C@H](O)[C@@H](O)[C@H]3O)C2O)cc1O (some centres undefined) | – | 1.33% (inactive)
Cc1ccc(S(=O)(=O)/C=C/C#N)cc1 | – | -12% (inactive)
COc1ccc2cc1Oc1ccc(cc1)C[C@H]1c3cc(c(OC)cc3CCN1C)Oc1c(OC)c(OC)cc3c1[C@H](C2)N(C)CC3 | – | -14.3% (inactive)
CC(C)(C)c1nc2c3cc[nH]c(=O)c3c3cc(F)ccc3c2[nH]1 | – | -17.4% (inactive)
NS(=O)(=O)c1ccc(NC2=CC(=O)c3ccccc3C2=O)cc1 | 38.5 µM (active) | –
CC12C(=O)OC(=O)C1(C)C1CCC2O1 (centres undefined) | 11.2 µM (active) | –
Cc1ccc(O)c(N=Nc2ccccc2)n1 | – | -26.9% (inactive)
Cc1cccc(O)c1C | – | 9.16% (inactive)
COC1CC2C=C(C)C=CC=CC(=O)NC(c3ccccc3)CC=CCCC(O)CC(=O)C2=C1O (centres undefined) | – | -104% (inactive)
C[C@@]1(c2cc(-c3cncnc3)c(F)cc2F)CCSC(N)=N1 | 13.7 µM (active) | –
CCCCC[C@H]1CCCCC[C@@H](O)C[C@H](O)[C@H](O)/C=C/C(=O)O1 | – | 5.21% (inactive)
CCC[C@H](N[C@@H](C)C(=O)N1[C@@H]2CCCC[C@H]2C[C@H]1C(=O)O)C(=O)OCC | – | -144% (inactive)
O=S(=O)(NCCNCC=Cc1ccc(Br)cc1)c1cccc2cnccc12 | – | -4.92% (inactive)
CC=CC[C@@H](C)C(=O)[C@H]1C(=O)N[C@@H](C(C)C)C(=O)N(C)CC(=O)N(C)[C@@H](CC(C)C)C(=O)N[C@@H](C(C)C)C(=O)N(C)[C@@H](CC(C)C)C(=O)N[C@@H](C)C(=O)N[C@H](C)C(=O)N(C)[C@@H](CC(C)C)C(=O)N(C)[C@@H](CC(C)C)C(=O)N(C)[C@@H](C(C)C)C(=O)N1C | – | 15.3% (inactive)

SMILES | Potency | activity change, negative = lower viability
C[C@@]12C=Cc3occc3[C@H]1CC[C@@]13C[C@@H](CC[C@H]12)[C@@](O)(CO)C3 | – | 14.2% (inactive)
NC(=O)c1nnn(Cc2cc(Cl)c(C(=O)c3ccc(Cl)cc3)c(Cl)c2)c1N | – | -27.1% (inactive)
CC1(C)CNc2cc(NC(=O)c3cccnc3NCc3ccncc3)ccc21 | 34.3 µM (active) | –
CCCC(=O)OCCC(C)C | – | 13.5% [at 115 µM] (inactive)
C=CC(=O)N1CCC[C@@H](n2nc(-c3ccc(Oc4ccccc4)cc3)c3c(N)ncnc32)C1 | 21.7 µM (active) | –
CN(C)c1ccc2cc(C(=O)N[C@@H](CCCN=C(N)CCl)C(=O)NCc3ccccc3)ccc2c1 | 34.3 µM (active) | –
O=C1Cc2c([nH]c3ccc(Br)cc23)-c2ccccc2N1 | – | -99.9% (inactive)
O=C1NC(=O)/C(=C/c2ccc3nccnc3c2)S1 | – | -106% (inactive)
CCCCCCCCc1ccc(CCC(N)(CO)CO)cc1 | – | -139% (inactive)
CC(C)=CCCC(C)=CCCC(C)=CCCC(C)=CCCC(C)=CCCC(C)=CCCC(C)=CCCC(C)=CCCC(C)=CCO | 21.7 µM (active) | –
CCCCCC(=O)N[C@@H](c1ccccc1)[C@@H](O)C(=O)O[C@H]1C[C@@]2(O)[C@@H](OC(=O)c3ccccc3)C3[C@](C)(C(=O)[C@H](OC(C)=O)C(=C1C)C2(C)C)[C@@H](O)C[C@H]1OC[C@@]31OC(C)=O (some centres undefined) | – | -107% (inactive)
CO[C@@H]1[C@@H](OC2OC(C)C(OC3CC(C)(O)C(OC(=O)CC(C)C)C(C)O3)C(N(C)C)C2O)[C@@H](CC=O)C[C@@H](C)C(=O)/C=C\C2O[C@H]2C[C@@H](C)OC(=O)C[C@H]1OC(C)=O (some centres undefined) | – | -4.95% (inactive)
CC(=O)OC[C@@H]1O[C@@H](n2ccc(=O)[nH]c2=O)[C@H](OC(C)=O)[C@H]1OC(C)=O | 4.85 µM (active) | –
N#Cc1cc([N+](=O)[O-])c2sc(C(N)=O)[n+]([O-])c2c1 | – | -6.04% (inactive)
CCOc1cc2c(c(F)c1OCC)C(=N)N(CC(=O)c1cc(N3CCOCC3)c(OC)c(C(C)(C)C)c1)C2 | 24.3 µM (active) | –
CC1(C)CC(=O)c2c(C(F)(F)F)nn(-c3ccc(C(N)=O)c(NC4CCC(OC(=O)CN)CC4)c3)c2C1 (centres undefined) | 0.769 µM (active) | –
